Assay outcomes (PubChem)
Sampled rows, rich in hits. Any-hit rate of the full collection: about 0.71%.
hiPSC survival: hiPSC single-cell survival enhancement | ATPlite luminescence; 100% = ROCK inhibitor wells, 0% = DMSO | survival enhancement, % at 20 µM | actives 0.044% (n = 360,000) | AID 602274; in the data active = survival enhancement above about 18%;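 also: cells exposed to compounds for 16 hours before the ATP read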
H9c2 TAG inh: inhibitors of triacylglycerol accumulation | inhibition, % at 12.5 µM | H9c2 cells, Nile Red lipid (TAG) fluorescence; cells loaded with 200 µM oleic acid | AID 651582 | actives 0.66% (n = 230,000);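 active = pattern-corrected inhibition of lipid staining of at least 50% with the nuclear-stain viability signal not falling by more than 50%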
beta cell repl: inducers of beta-cell replication in MIN6 cells; AID 2380; MIN6 cells proliferation, ATPlite luminescence, 48 h; cells starved in 0.2% serum; 100% = growth in 10% serum; actives 0.29% (n = 330,000); proliferation, % at 10 µM;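 active = compounds whose signal lies at least 3.5 SD above the mean of all wells on their plate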
H9c2 TAG conf: triacylglycerol accumulation inhibition, confirmation. H9c2 lipid accumulation, Nile Red fluorescence; cells loaded with 200 µM oleic acid. actives 71% (n = 990). inhibition, % at 12.5 µM. shares compounds with H9c2 TAG inh. AID 651629;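 active = mean inhibition across replicates of 40% or more; inactive = mean inhibition below 40%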
Numbers stand for hits.

Cc1ccc(/C=N/NC(=O)c2cc(-c3cccnc3)nc3ccccc23)cc1 was read as hiPSC survival inactive, H9c2 TAG inh 56.7, beta cell repl inactive and H9c2 TAG conf 48.7.
CCCCNC(=O)c1c(N)[nH]c(C(=O)c2ccccc2)c1-c1ccc(Cl)cc1 was read as hiPSC survival inactive.
`CNC(=O)CSc1nc2ccccc2c(=O)n1C1CCCCC1` gave hiPSC survival inactive and beta cell repl inactive.
Screening CCOC(=O)c1c(S(=O)(=O)NCC(=O)Nc2cc(C)ccc2OC)c(C)n(C)c1C returned hiPSC survival inactive and beta cell repl inactive.
Screening CCN(CC(=O)Nc1ccc(C(=O)Nc2ccc(OC)cc2)cc1)Cc1nc2ccccc2c(=O)[nH]1 returned hiPSC survival inactive, H9c2 TAG inh 54.7, beta cell repl inactive and H9c2 TAG conf 50.5.
CC(C)=CCNc1ncnc2c1c(C#N)cn2C1OC(CO)C(O)C1O (stereo unspecified) was read as hiPSC survival inactive, H9c2 TAG inh 58.3 and H9c2 TAG conf 46.1.
`CCOC(=O)[C@]12CCC=C1N(Cc1ccc(Cl)cc1Cl)C(=O)[C@H](CC(=O)NCCCOC)C2` gave hiPSC survival inactive.
CC(C)c1ccccc1NC(=O)Nc1nnc([C@H]2C[C@H](O)[C@@H](CO)O2)s1 was read as hiPSC survival inactive and H9c2 TAG inh inactive.
Screening COc1ccc(C(=O)CSC(=S)N2CCCCC2)cc1 returned hiPSC survival inactive.
CC1=NN(S(=O)(=O)c2ccc(C)cc2)C(=O)c2ccccc2O1 was read as hiPSC survival inactive, H9c2 TAG inh inactive and beta cell repl inactive.
OCC1OC(n2ccc3c(NO)ncnc32)C(O)C1O (stereo unspecified) was read as hiPSC survival inactive and H9c2 TAG inh inactive.
`c1ccc(Nc2nc(-c3ccccc3)nc3ccccc23)cc1` gave hiPSC survival inactive, H9c2 TAG inh inactive and beta cell repl inactive.
Screening O=C(CSc1ccc(-c2cccc([N+](=O)[O-])c2)nn1)N1CCCC1 returned hiPSC survival inactive, H9c2 TAG inh 60, beta cell repl inactive and H9c2 TAG conf inactive.
COc1ccc(N2CCN(C(=O)CSc3nnc(C4CC4)n3C3CC3)CC2)cc1 was read as hiPSC survival inactive and H9c2 TAG inh inactive.
For COc1cccc(NC(=O)CSc2nc(C3CC3)nc3ccccc23)c1 the results were hiPSC survival inactive and beta cell repl inactive.
Screening Cc1cc(C(=O)CSc2nnc(NCc3ccccc3)s2)c(C)n1C returned hiPSC survival inactive, H9c2 TAG inh 51, beta cell repl inactive and H9c2 TAG conf inactive.
For CCOC(=O)C1=CCC(c2cccn2C(=O)OC(C)(C)C)N(S(=O)(=O)c2ccc(C)cc2)C1 (stereo unspecified) the results were hiPSC survival inactive.
Cc1ccc(C)c(Oc2cc(NN3CCCCC3)c([N+](=O)[O-])cc2[N+](=O)[O-])c1 was read as hiPSC survival inactive, H9c2 TAG inh inactive and beta cell repl inactive.
For CCCC(=O)NC(c1ccc(Cl)cc1)c1ccc2cccnc2c1O (stereo unspecified) the results were hiPSC survival inactive, H9c2 TAG inh inactive and beta cell repl inactive.
`COCCn1cnc2c(c1=O)c1nc3ccccc3nc1n2/N=C/c1ccc(OC)c(OC)c1` gave hiPSC survival inactive, H9c2 TAG inh 67.9, beta cell repl inactive and H9c2 TAG conf 88.0.
`CCOC(=O)C1CCN(C(=O)C2(NC(=O)Nc3ccccc3Cl)CCCCC2)CC1` gave hiPSC survival inactive, H9c2 TAG inh 70, beta cell repl inactive and H9c2 TAG conf inactive.
`CCCCC(=O)NC(c1ccc(N(C)C)cc1)c1ccc2cccnc2c1O` (stereo unspecified) gave hiPSC survival inactive, H9c2 TAG inh inactive and beta cell repl inactive.
For O=C(c1ccoc1)N1CCN(c2cc(-c3cccnc3)nc3cc(-c4cccc(Cl)c4)nn23)CC1 the results were hiPSC survival inactive, H9c2 TAG inh 51.8 and H9c2 TAG conf 41.0.
NNC(=O)CCN1CCCCC1 was read as hiPSC survival inactive, H9c2 TAG inh 82.8, beta cell repl inactive and H9c2 TAG conf inactive.
COc1ccc(Cl)cc1C(=O)OCC(=O)Nc1sccc1C(N)=O was read as hiPSC survival inactive, H9c2 TAG inh inactive and beta cell repl inactive.
Screening Cc1cc(O)cc(O)c1/C=N/NC(=O)c1ccc2c(c1)OCCO2 returned hiPSC survival inactive and H9c2 TAG inh inactive.
For Cc1c(=O)n(OCc2ccccc2)c2ccccc2[n+]1[O-] the results were hiPSC survival inactive, H9c2 TAG inh inactive and beta cell repl inactive.
